Laboratory results reported in ChEMBL document CHEMBL4513216, “Probing the Open Global Health Chemical Diversity Library for Multistage-Active Starting Points for Next-Generation Antimalarials” (ACS Infect Dis, 2020).
The whole screen tested about 69,000 compounds, of which about 8,600 (12%) showed an effect of 50% or more. The entries come from a sample that favours strong results as a whole.

The compounds below were run on Plasmodium berghei (assay: Screen against P. berghei liver stage (PbLuc), transformed with Luciferase, at 10uM). Conditions: tested at 10 uM.
Assay type: functional, HepG2

**Q.** `CNC(=O)C1(CCCc2ccncc2)CCN1` (centres undefined) was tested. Which INHIBITION did it give?
**A.** -4.82%

**Q.** `CN(C)CC1(O)CCN(C(=O)Cc2ccc(Cl)c(Cl)c2)C1` (centres undefined) was tested. Which INHIBITION did it give?
**A.** 39.1%

**Q.** For `Cn1ccnc1CN1CCN(CC(O)c2cc(F)ccc2F)CC1` (centres undefined), which INHIBITION is on record?
**A.** 21.5%

**Q.** Which INHIBITION does the source give for `Cc1noc(-c2ccc(N3CCN(Cc4ncccc4C)CC3)nc2)n1` here?
**A.** 17.1%

**Q.** How did the INHIBITION turn out when `CS(=O)(=O)CCCNCc1c(Cl)cccc1N1CCCC1` was run?
**A.** 26.4%

**Q.** `O=C(Cc1ccsc1)N1CCn2cc(CN3CCCC3)nc2C1` was tested. Which INHIBITION did it give?
**A.** -63.2%

**Q.** Which INHIBITION does the source give for `COc1cccc2c1OCC(Cc1ccc(N)nc1C)C2` (centres undefined) here?
**A.** 6.83%

**Q.** Which INHIBITION does the source give for `N[C@H]1c2ccccc2C[C@@H]1NC(=O)C1CCN(Cc2ccco2)CC1` here?
**A.** -13.6%

**Q.** `CCc1nn(C)c2[nH]nc(NC(=O)c3cccnc3NC(C)C)c12` was tested. Which INHIBITION did it give?
**A.** 36.3%

**Q.** `CC(C)n1cc(CN2CCCN(C(=O)C3CCOC3)CC2)cn1` (centres undefined) was tested. Which INHIBITION did it give?
**A.** -29.1%

**Q.** How did the INHIBITION turn out when `CCn1cc(Cl)c(C(=O)NCc2cnn(C)c2)n1` was run?
**A.** 3.46%

**Q.** For `COCCO[C@H]1CCN(C(=O)c2cccnc2)[C@H]1Cc1cnn(C)c1`, which INHIBITION is on record?
**A.** 1.9%

**Q.** `CCOc1ccc(S(=O)(=O)NCc2cccnc2N(C)C)cc1` was tested. Which INHIBITION did it give?
**A.** 67.5%

**Q.** With `NC(=O)C(NC(=O)COC1CCCCC1)c1ccccc1` (centres undefined) as the compound, how does the INHIBITION read?
**A.** 22.5%

**Q.** Which INHIBITION does the source give for `CSc1ccc(CN(C(=O)c2cc(C)[nH]c(=O)c2)C2CC2)cc1` here?
**A.** 50.8%

**Q.** Which INHIBITION does the source give for `CC(C)c1nn(C)c(N(C)C)c1CNCc1ccccc1CO` here?
**A.** -9.05%

**Q.** How did the INHIBITION turn out when `O=C(NCc1ccc(F)cc1)NCC(O)(c1ccco1)C1CC1` (centres undefined) was run?
**A.** 66.9%

**Q.** For `Cc1c(-c2cnn(C)c2)nc(N)c(C#N)c1-c1ccc(CO)o1`, which INHIBITION is on record?
**A.** 88%

**Q.** Which INHIBITION does the source give for `Cc1nccn1-c1ccc(C(C)NCCc2ccccn2)cc1` (centres undefined) here?
**A.** 62.8%

**Q.** With `COc1ccc2c(c1)c(-c1nc(C)ncc1CN)cn2C` as the compound, how does the INHIBITION read?
**A.** 27.6%

**Q.** For `CN(C)CCCn1ccnc1C1CCCN(c2ncc(Cl)cc2F)C1` (centres undefined), which INHIBITION is on record?
**A.** 17.5%

**Q.** `Cc1cnn(CC2CCCN2Cc2nnc(C3CC3)o2)c1` (centres undefined) was tested. Which INHIBITION did it give?
**A.** 2.3%

**Q.** Which INHIBITION does the source give for `Cc1nc(CN(C)C2CCN(CCn3cc(C#N)cn3)C2)no1` (centres undefined) here?
**A.** 53.9%

**Q.** `O=C([C@H]1CCCO1)N1CC[C@H](O)[C@@H]1Cc1cccnc1` was tested. Which INHIBITION did it give?
**A.** 39.4%

**Q.** With `CC(C)CNC(=O)c1sccc1-n1cnnn1` as the compound, how does the INHIBITION read?
**A.** 32.3%

**Q.** How did the INHIBITION turn out when `COc1ccc(C(C)N(C)Cc2nc3c(cnn3C)c(=O)[nH]2)cc1` (centres undefined) was run?
**A.** 0.7%

**Q.** `O=C(NCC1COCc2c(-c3cccnc3)nnn2C1)c1cccs1` (centres undefined) was tested. Which INHIBITION did it give?
**A.** 43.2%

**Q.** With `O=C(c1cc2ccccc2c(=O)[nH]1)N1CCN(CCO)CC1` as the compound, how does the INHIBITION read?
**A.** 2.32%

**Q.** For `Cc1ccc(CN2CCc3ncnc(-c4ccc(F)cc4)c3CC2)o1`, which INHIBITION is on record?
**A.** 13.7%
